Source: PubChem
In the library only some 2.7% were active in any assay of this set; here they are far more common.
NadD inh = NadD (S. aureus) enzyme inhibition; purified NadD enzyme, colorimetric absorbance read-out; inhibition, % at 20 µM; 0.78% of 360,000 active; in the data active = inhibition above about 26%
rCAG binder-1 = r(CAG) repeat RNA binding; inhibition, % at 3 µM; 1.3% of 370,000 active; AID 651821; TO-PRO-1 dye displacement fluorescence;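 active = inhibition above the plate cutoff, the mean of all test compounds on that plate plus 3 SD, cut at about 35% in these data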;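 also: higher means more dye released from RNA so lower well fluorescence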
bovine MsrA act = activates bovine MsrA enzyme; activation, % at 10.6 µM; 0.3% of 360,000 active; purified bovine MsrA, absorbance read-out; in the data active = activation above about 7.5%
MsrA inh = inhibitors of bovine MsrA; purified bovine MsrA, absorbance read-out; inhibition, % at 15.5 µM; 0.75% of 360,000 active; AID 651718; in the data active = inhibition above about 4.5%
rCAG bind conf = r(CAG) RNA repeat binding, confirmation; 70% of 4,300 active; inhibition, % at 3 µM; TO-PRO-1 dye displacement fluorescence; shares compounds with rCAG binder-1;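 active = inhibition above a per-plate cutoff, the mean inhibition of sample wells plus 3 SD, cut at about 35% in these data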;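 also: loss of TO-PRO-1 fluorescence as compound displaces dye from 1x1 AA loop RNA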
DNA CAG counter = DNA CAG dye complex inhibition counter-screen. shares compounds with rCAG binder-1. d(CAG) DNA oligo TO-PRO-1 dye displacement, fluorescence. inhibition, % at 3 µM. 94% of 4,300 active;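 active = inhibition above its plate's cutoff, the mean test-well inhibition plus 3 SD, cut at about 4.8% in these data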;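 also: hits displace the dye from DNA and so lower well fluorescence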
dCAG dye DR = counter-screen for rCAG binders: inhibitors of DNA CAG TO-PRO-1 complex. shares compounds with rCAG binder-1. DNA CAG/GTC duplex TO-PRO-1 dye displacement fluorescence. IC50, µM. 20% of 250 active. AID 686960; in the data active = IC50 below about 10 µM
dCAG DNA bind = inhibits DNA CAG/GTC TO-PRO-1 complex, rCAG binder counter-screen. shares compounds with rCAG binder-1. d(CAG) DNA duplex TO-PRO-1 dye displacement, fluorescence. IC50, µM. 80% of 30 active
rCAG binder-2 = molecules binding r(CAG) RNA repeats, late stage dose response | 100% of 30 active | r(CAG) RNA TO-PRO-1 dye displacement, fluorescence | IC50, µM | shares compounds with rCAG binder-1
Large screens that a line does not name were inactive (follow-up assays come after a bar, where shown). Unless noted, no rule for the calls is given here.

Cc1ccc2nc(N3C(=O)C(O)=C(C(=O)c4ccco4)C3c3cccs3)sc2c1 (stereo unspecified)	none
Cc1c(OCC(=O)N[C@@H](Cc2ccccc2)C(=O)O)ccc2c1oc(=O)c1ccccc12	none
CCOC(=O)C1C(=O)CC(=O)C(C(=O)OCC)C1c1ccc(O)cc1 (stereo unspecified)	rCAG binder-1 36.3 | rCAG bind conf inactive | DNA CAG counter inactive
CNc1n[nH]c(=S)s1	none
CCOc1ccccc1NC(=O)N1CCCc2ccccc21	none
COc1ccc(NC(=O)COC(=O)C2CC2)c(OC)c1	none
Cc1ccc(N(CC(=O)Nc2ccc(Br)c(C)c2)S(=O)(=O)c2c(C)[nH]c(=O)[nH]c2=O)cc1	rCAG binder-1 46.7 | rCAG bind conf 67.1 | DNA CAG counter 22.6
CCNC(=O)C1CCCN(C(=O)C(c2ccccc2)c2ccccc2)CC1 (stereo unspecified)	none
O=C(O)c1[nH]c2ccccc2c1C(c1ccccc1)c1c(C(=O)O)[nH]c2ccccc12	rCAG binder-1 70.4 | rCAG bind conf 47.1 | DNA CAG counter 14.8
CCc1nnc(NC(=O)Nc2ccc(Cl)cc2)s1	rCAG binder-1 38.5 | rCAG bind conf inactive | DNA CAG counter 11.6
Cc1ccc(NC(=S)N(CCN2CCCCC2)Cc2ccco2)cc1	none
CC1=NN(c2ccccc2)C(=O)C1/C=C1\NC(=S)NC1=O (stereo unspecified)	rCAG binder-1 55 | rCAG bind conf 72 | DNA CAG counter 36
CC1(C(=O)NS(=O)(=O)Cc2ccccc2)CCN1C(=O)Cc1ccccc1Cl (stereo unspecified)	none
O=C1C=CC(=O)N1c1cccc2cccnc12	none
O=C(COc1ccccc1/C=C1\SC(=O)NC1=O)Nc1ccccc1	rCAG binder-1 35.0 | rCAG bind conf 47.8 | DNA CAG counter 15.0
Fc1cccc(Cc2c(-c3cccc(Br)c3)nc3ccc(Cl)cn23)c1	rCAG binder-1 46.1 | rCAG bind conf inactive | DNA CAG counter 5.9
CCc1nnc(NS(=O)(=O)c2ccc(NC(=O)COc3ccc(Cl)c(C)c3)cc2)s1	rCAG binder-1 78.4 | rCAG bind conf 70.1 | DNA CAG counter 32.0 | dCAG dye DR inactive | dCAG DNA bind 3.53 | rCAG binder-2 1.3
COc1ccc(CC(=O)N(C)c2ccccc2)cc1S(=O)(=O)N1CCOCC1	none
CCc1cc(=O)oc2cc(C)c(CN3CCCC3)c(O)c12	rCAG binder-1 35.6 | rCAG bind conf inactive | DNA CAG counter 13.0
Cc1ccc([C@@H]2CC=C(C(=O)O)[C@H](c3ccc(C(C)(C)C)cc3)N2S(=O)(=O)c2ccc(C)cc2)cc1	rCAG binder-1 90 | rCAG bind conf 84 | DNA CAG counter 48
Cc1ccc(-c2nnc(SCC(=O)Nc3ccc(-c4nc5ccc(C)cc5s4)cc3)n2Cc2ccco2)cc1	none (no result: NadD inh, bovine MsrA act, MsrA inh)
O=c1c2ccccc2sn1-c1ccc(S(=O)(=O)N2CCCC2)cc1	none
Cc1ccc(NC(=S)N(Cc2ccco2)C2CCN(C(C)C)CC2)cc1	rCAG binder-1 37.1 | rCAG bind conf inactive | DNA CAG counter inactive
Cc1ccc(S(=O)(=O)/N=C2\C=C(NS(=O)(=O)c3ccccc3)C(=O)c3ccccc32)c(C)c1	NadD inh 32.3, rCAG binder-1 53.9 | rCAG bind conf 85.8 | DNA CAG counter 58.2
O=C(NC1CCCCC1)C(c1ccccn1)N(C(=O)c1csnn1)c1ccccc1 (stereo unspecified)	none
CN(c1ccccc1)S(=O)(=O)c1cccc(NC(=O)CCNC(=O)c2ccco2)c1	none
CC(C)CCNC(=O)CCn1nc(-c2ccc(Cl)cc2)ccc1=O	none
CC(C)CC(NS(=O)(=O)c1cc(C(=O)O)ccc1Cl)C(=O)O (stereo unspecified)	none
COc1ccc2[nH]c(C(=O)O)c(CCN3C(=O)c4ccc(C(=O)O)cc4C3=O)c2c1	none
CCCCN(C(=O)C1CC1)C1CCS(=O)(=O)C1 (stereo unspecified)	none
Cc1cccc(N2CCN(C3=NC(=O)/C(=C\c4cn[nH]c4-c4ccccc4)S3)CC2)c1	none
O=C(O)COc1ccccc1-c1nc(-c2ccccc2)c(-c2ccccc2)[nH]1	rCAG binder-1 63 | rCAG bind conf 51 | DNA CAG counter 13
COc1ccc(/C=C/C(=O)NC(=S)Nc2ccc(S(=O)(=O)Nc3ccc(OC)nn3)cc2)cc1	rCAG binder-1 69.8 | rCAG bind conf 66.1 | DNA CAG counter 32.5
CC(C)(C)c1ccc(N/N=C(\C#N)S(=O)(=O)C(C)(C)C)cc1	rCAG binder-1 36.3 | rCAG bind conf 50.1 | DNA CAG counter 19.5
O=C(CCCSc1ccc(Cl)cc1)Nc1cc(S(=O)(=O)N2CCOCC2)ccc1O	rCAG binder-1 40.3 | rCAG bind conf 48.6 | DNA CAG counter 15.6
COc1cc(NS(=O)(=O)c2ccc(NC(=S)NC(=O)/C=C/c3ccco3)cc2)ncn1	rCAG binder-1 56.7 | rCAG bind conf 47.9 | DNA CAG counter 15.9
COC(=O)c1ccc(Cn2ccc3ccc(-c4ccc5ccn(C(=O)c6ccccc6)c5c4)cc32)cc1	none (no result: NadD inh, bovine MsrA act, MsrA inh)
CC(C)c1ccc(C2c3[nH]c4ccccc4c3C[C@H]3C(=O)N(c4ccccc4C(=O)N4CCC[C@@H]4C(=O)O)C(=O)N23)cc1 (stereo partly specified)	rCAG binder-1 46.4 | rCAG bind conf 70.7 | DNA CAG counter 27.8 | dCAG dye DR inactive | dCAG DNA bind inactive | rCAG binder-2 1.94
Cc1c(CC(=O)N[C@@H](C)C(=O)O)c(=O)oc2c(C)c3occ(-c4ccccc4)c3cc12	rCAG binder-1 38.1 | rCAG bind conf 49.9 | DNA CAG counter 15.0
COc1cc([C@@H]2CC=C(C(=O)O)[C@H](c3ccc(Cl)cc3)N2S(=O)(=O)c2ccc(C)cc2)cc(OC)c1OC	rCAG binder-1 35.3 | rCAG bind conf inactive | DNA CAG counter 7.6
Cc1ccc(OC(C)C(=O)Nc2ccc(S(=O)(=O)Nc3nccs3)cc2)cc1 (stereo unspecified)	rCAG binder-1 37.6 | rCAG bind conf inactive | DNA CAG counter 6.5
COc1ccccc1CNC(=O)c1ccc(NS(=O)(=O)c2cccs2)cc1	none
Oc1ccc(/C=C/c2ccc3cccc(O)c3n2)cc1Br	rCAG binder-1 50.4 | rCAG bind conf inactive | DNA CAG counter 14.0
O=C(c1ccco1)[C@@H]1[C@@H]2C(=O)N(c3ccc(Br)cc3)C(=O)[C@@H]2C2c3ccccc3C=CN21 (stereo partly specified)	NadD inh 32.1, rCAG binder-1 38.1 | rCAG bind conf inactive | DNA CAG counter 15.6
Cc1ccc(SCC(=O)Nc2ccc(S(=O)(=O)Nc3nccs3)cc2)cc1	rCAG binder-1 48.7 | rCAG bind conf 50.2 | DNA CAG counter 14.6
NC(Cc1ccc(F)cc1)c1csc(Nc2ccc(C(F)(F)F)cn2)n1 (stereo unspecified)	none
O=Cc1cccn1-c1ccc(O)cc1	none
C[C@@H]1CCCCO[C@H](CN(C)C(=O)Nc2cccc3ccccc23)[C@@H](C)CN([C@H](C)CO)C(=O)c2cc(NC(=O)c3ccccc3)ccc2O1	none
Cc1cccc(CN2CCN(C3CN(Cc4cn(Cc5ccc(Cl)cc5)nn4)S(=O)(=O)C3)CC2)c1 (stereo unspecified)	none
